Results filed as inconclusive are left out. A number with no mark means an inactive call. Calls of active or inactive are those of the source. The call rests on the fitted dose curve; in most records, active means well fitted inhibition curve with a large enough effect; inconclusive means small, poorly fitted or top-dose-only effect; inactive means flat fitted curve, though single readings scatter. Where a SMILES comes first, the peptide text is derived from it. [ ]: non-standard residue; d: D form. Hyp = O=C(O)[CH]1C[CH](O)CN1; Phe(ol) = N[CH](CO)Cc1ccccc1; Iva = CC[C](C)(N)C(=O)O; Aib = CC(C)(N)C(=O)O
Assays:
[1] = system: CRL-7250; experiment: Cytotoxic Profiling of Annotated Libraries Using Quantitative High-Throughput Screening (AID 1296008); conditions: Five cell lines viability, CellTiter-Glo ATP luminescence, 48-72 h; max response: active compounds read low; on max response: on the % scale 0 is the no-effect control and ±100 the full control effect
In short: (§1)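 Cells exposed to compounds for 48 or 72 hr at 37 degrees Celsius. Viability read as ATP-coupled luminescence with CellTiter-Glo after 10 min at room temperature.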

[2] = system: HaCat; experiment: as above; conditions: Five cell lines viability, CellTiter-Glo ATP luminescence, 48-72 h; max response: active compounds read low
In short: as §1

[3] = system: KB-3-1; experiment: as above; conditions: Five cell lines viability, CellTiter-Glo ATP luminescence, 48-72 h; max response: active compounds read low
In short: as §1

[4] = system: HACAT; experiment: qHTS assay to identify novel small-molecules to repurpose for Merkel cell carcinoma treatment (AID 1296009); conditions: MCC and control cell lines, CellTiter-Glo viability, 72 h; at 44.8 µM (top of the series) unless noted
In short: (§2)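 Cells were treated for 72 hr at 37 degree celsius with compounds in 8- or 11-point dose response. Viability was read by CellTiter-Glo luminescence, normalized to no-cell (cytotoxicity) and DMSO controls.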

[5] = system: NIH3T3; experiment: Cytotoxic Profiling of Annotated Libraries Using Quantitative High-Throughput Screening (AID 1296008); conditions: Five cell lines viability, CellTiter-Glo ATP luminescence, 48-72 h; max response: active compounds read low; on max response: on the % scale 0 is the no-effect control and ±100 the full control effect
In short: as §1

[6] = system: TAB165; experiment: qHTS profiling for inhibitors of Plasmodium falciparum proliferation (AID 504749); conditions: P. falciparum in erythrocytes, SYBR Green DNA, 72 h; series mostly up to 28.7 µM
In short: (§3)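 P. falciparum-infected erythrocytes (0.3% parasitemia, 2.5% hematocrit) incubated with compound 72 h at 37 C, 5% CO2. Parasite DNA detected by SYBR Green after lysis, overnight at room temperature; normalised to 0.29 uM artemisinin and DMSO.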

[7] = system: W2; experiment: as above; conditions: P. falciparum in erythrocytes, SYBR Green DNA, 72 h; series mostly up to 28.7 µM
In short: as §3

[8] = system: HEK293T; experiment: qHTS assay to identify novel small-molecules to repurpose for Merkel cell carcinoma treatment (AID 1296009); conditions: MCC and control cell lines, CellTiter-Glo viability, 72 h
In short: as §2

[9] = system: HEK293; experiment: Cytotoxic Profiling of Annotated Libraries Using Quantitative High-Throughput Screening (AID 1296008); conditions: Five cell lines viability, CellTiter-Glo ATP luminescence, 48-72 h; max response: active compounds read low; on max response: on the % scale 0 is the no-effect control and ±100 the full control effect
In short: as §1
Further: nearly all actives have a fitted effect of over 60% in size.
Potency means the concentration at half of the fitted maximal effect.

NCC(CNc1nc(Nc2cccc(NC(=O)N3CCCC3)c2)ncc1I)C(=O)c1cccs1 (centres undefined)
max response [1]: -26% | outcome [2]: inactive | Potency [3]: 11.6 µM (active) | outcome [4]: inactive

C=C(C)C1=C[C@@]2(C)C(=CC1=O)CC[C@@H](O)[C@@H]2C
max response [1]: 3.24% | outcome [2]: inactive | outcome [3]: inactive | outcome [4]: inactive

CCC(C)C(=O)Oc1cc(C)ccc1C1(COC(=O)C(C)C)CO1 (centres undefined)
max response [1]: -0.891% | outcome [2]: inactive | max response [3]: -3.14% | outcome [4]: inactive

CC(C)S(=O)(=O)c1ccc2nccc(Nc3ccc4scnc4c3)c2c1
max response [1]: -19% | outcome [2]: inactive | outcome [3]: inactive | outcome [4]: inactive

C/C=C(/C=C(C)/C=C/C=C/C=C(\C)C(=O)C12OC1C(O)(CCO)NC2=O)C(=O)OC (centres undefined)
max response [1]: -6.59% | outcome [2]: inactive | outcome [3]: inactive | max response [5]: -1.05% | outcome [4]: inactive [at 17.4 µM]

COC1C(OC(=O)/C=C/C=C/C=C/C=C/C(=O)O)CCC2(CO2)C1C1(C)OC1CC=C(C)C (centres undefined)
Potency [6]: 0.0316 µM (active) | Potency [7]: 0.0107 µM (active) | max response [1]: -15.2% | max response [2]: -3.3% | outcome [3]: inactive | max response [5]: 0.0729%

CN(CC1COCCO1)S(=O)(=O)Nc1ccc2ccc3ncc(-c4cnn(C)c4)cc3c(=O)c2c1 (centres undefined)
Potency [8]: 6.51 µM (active)

C=C[C@@]1(C)C=C2C(=O)C(O)=C3[C@](C)(C(=O)O)CC[C@@H]4C[C@]34[C@]2(O)C(=O)C1
Potency [9]: 1.8 µM (active) | Potency [2]: 10.1 µM (active) | Potency [5]: 3.6 µM (active)

CCn1c(-c2nonc2N)nc2c(C#CC(C)(C)O)ncc(OCC3CCCNC3)c21 (centres undefined)
Potency [9]: 0.82 µM (active) | outcome [2]: inactive | outcome [5]: inactive | outcome [4]: inactive

Cc1cn(CCN2CCN(c3ccccc3-c3cc(C#N)cc(C(=O)NCCCN4CCCC4)c3)CC2)c2ccccc12
Potency [9]: 14.8 µM (active) | Potency [5]: 16.6 µM (active)

COc1cc([C@H]2O[C@H](c3cc(OC)c4c(c3)OCO4)[C@H](C)[C@H]2C)cc(OC)c1OC
Potency [9]: 0.893 µM (active) | outcome [2]: inactive | outcome [4]: inactive [at 17.4 µM]

O=C(Nc1ccc(C(O)(C(F)(F)F)C(F)(F)F)cc1)c1ccc(C(F)(F)F)cc1
Potency [9]: 10.3 µM (active) | Potency [2]: 8.2 µM (active) | Potency [5]: 20.6 µM (active)

O=c1ccc2ccc(OCCCCN3CCN(c4cccc5sccc45)CC3)cc2[nH]1
Potency [9]: 11.6 µM (active) | max response [5]: -13.6%

CCc1cnc(N2CCC(c3nc(COc4ccc(-n5cnnn5)cc4)cs3)CC2)nc1
Potency [9]: 13 µM (active) | outcome [2]: inactive | max response [5]: -9.02% | outcome [4]: inactive

Cc1ccc(O)cc1Nc1ccnc(Nc2cccc(C(N)=O)c2)n1
Potency [9]: 14.6 µM (active) | Potency [5]: 2.31 µM (active)

COc1ccc(-c2ccc3c(N4CCOCC4C)nc(N4CCOCC4C)nc3n2)cc1CO (centres undefined)
Potency [9]: 0.146 µM (active) | Potency [2]: 2.91 µM (active) | Potency [5]: 0.231 µM (active)

Cc1cc2c(c(=O)o1)C=C1CC[C@H]([C@H](C)Cn3cnc(=N)c4[nH]cnc43)C[C@@H]1O2
Potency [9]: 8.2 µM (active) | outcome [2]: inactive | max response [5]: -1.79% | outcome [4]: inactive

C=C1C(=O)OC2/C=C(/C)C3=CC(=O)C(C)(CC(OC(=O)/C(C)=C/COC(C)=O)C12)O3 (centres undefined)
Potency [9]: 2 µM (active) | Potency [5]: 3.99 µM (active)

CCC(C)(NC(=O)C(CCC(N)=O)NC(=O)C1CC(O)CN1C(=O)C(C)(C)NC(=O)C(C)(C)NC(=O)C(CC(C)C)NC(=O)CNC(=O)C(NC(=O)C(C)(C)NC(=O)C(C)(C)NC(=O)C(C)(C)NC(=O)C(Cc1ccccc1)NC(C)=O)C(C)C)C(=O)N1CC(O)CC1C(=O)NC(C)(C)C(=O)NC(CO)Cc1ccccc1 (centres undefined) (Ac-F[Aib][Aib][Aib]VGL[Aib][Aib][Hyp]Q[Iva][Hyp][Aib][Phe(ol)]; configuration not given here)
max response [9]: -14.6% | outcome [2]: inactive | max response [5]: 2.9% | outcome [4]: inactive [at 9.27 µM]

COc1cc2c(cc1NS(=O)(=O)c1ccc(Br)cc1C)n(C)c(=O)n2C
Potency [9]: 1.46 µM (active) | max response [2]: 0.2% | max response [5]: 1.72%

CC(C)CCNC(=O)c1ccc2c(c1)nc(Nc1n[nH]c3ccc(-c4ccccc4OC(F)(F)F)cc13)n2C1CCC(O)CC1 (centres undefined)
Potency [9]: 9.2 µM (active) | outcome [2]: inactive | outcome [4]: inactive

CCn1c(-c2nonc2N)nc2c(C#CCO)ncc(OCCCN)c21
Potency [9]: 7.31 µM (active) | outcome [2]: inactive | outcome [5]: inactive | outcome [4]: inactive

c1ccc(-c2cnn3cc(-c4ccc(OCCN5CCOCC5)cc4)cnc23)cc1
Potency [9]: 2.31 µM (active) | outcome [2]: inactive | outcome [4]: inactive

C[C@H](CN(C)C)Oc1nc(Nc2cc3cccc(Cl)c3cn2)cnc1C#N
Potency [9]: 1.3 µM (active) | Potency [5]: 2.06 µM (active)

Source: PubChem BioAssay (NCATS)
